Screening results: PubChem BioAssay, National Center for Advancing Translational Sciences (NCATS)
AmpC inh no detg: qHTS Inhibitors of AmpC Beta-Lactamase (assay without detergent); Potency, µM (titrated, usually from 57.1 µM), most hits filed as inhibitors; AmpC nitrocefin hydrolysis, absorbance 480 nm, 0.0001% Triton; P00811; 330,000 compounds, 0.52% hits; further: nearly all actives have a fitted effect of over 20% in size
Target sequence (P00811 whole entry, looked up): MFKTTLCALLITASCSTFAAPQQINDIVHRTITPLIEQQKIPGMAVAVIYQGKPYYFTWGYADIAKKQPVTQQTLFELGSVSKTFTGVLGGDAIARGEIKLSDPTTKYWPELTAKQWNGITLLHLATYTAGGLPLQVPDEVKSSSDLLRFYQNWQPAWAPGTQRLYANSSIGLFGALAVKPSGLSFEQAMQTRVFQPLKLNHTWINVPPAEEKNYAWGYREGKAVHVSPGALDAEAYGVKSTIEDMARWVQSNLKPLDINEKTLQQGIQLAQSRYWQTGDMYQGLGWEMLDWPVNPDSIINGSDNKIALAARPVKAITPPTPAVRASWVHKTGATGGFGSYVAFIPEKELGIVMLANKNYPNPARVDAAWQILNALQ
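AmpC (5.3 nM in the dispensed reagent) in 20 mM phosphate pH 7.0 with 0.01% (detergent screen) or 0.0001% Triton X-100 was preincubated with compounds for 15 min at room temperature. Nitrocefin was then added from an 800 uM solution, and hydrolysis was followed at 480 nm.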
AmpC inh detg: qHTS Inhibitors of AmpC Beta-Lactamase (assay with detergent); P00811; AmpC hydrolysis of nitrocefin, absorbance 480 nm, 0.01% Triton; Potency, µM (top dose mostly 114 µM), most hits filed as inhibitors; 370,000 compounds, 0.041% hits; AID 485294, 2010; further: nearly all actives have a fitted effect of over 25% in size
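AmpC (5.3 nM in the dispensed reagent) in 20 mM phosphate pH 7.0 with 0.01% (detergent screen) or 0.0001% Triton X-100 was preincubated with compounds for 15 min at room temperature. Nitrocefin was then added from an 800 uM solution, and hydrolysis was followed at 480 nm.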
VACV Venus inh: qHTS for Stage-Specific Inhibitors of Vaccinia Orthopoxvirus: Venus Reporter Primary qHTS. Vaccinia virus Venus reporter expression, fluorescence. Potency, µM (highest dose often 36.5 µM), hits mostly inhibitors. 330,000 compounds, 0.46% hits; calls by dose curve; tested in A549 cells; further: nearly all actives have a fitted effect of over 30% in size
Vaccinia mCherry: qHTS for Stage-Specific Inhibitors of Vaccinia Orthopoxvirus: mCherry Reporter Primary qHTS. Vaccinia virus mCherry reporter infection, fluorescence. Potency, µM (doses to about 36.5 µM), most hits filed as inhibitors. 310,000 compounds, 0.63% hits. AID 720579, 2013; calls by dose curve; tested in A549 cells; further: nearly all actives have a fitted effect of over 35% in size
SARS PLpro yeast-1: qHTS of Yeast-based Assay for SARS-CoV PLP. S. cerevisiae expressing SARS-CoV PLpro, growth rescue. Potency, µM (titrated, usually from 32.9 µM), usual class: activators. 330,000 compounds, 0.19% hits. AID 485353, 2010; calls by dose curve; further: nearly all actives have a fitted effect of over 55% in size
AMA1 RON2 block: qHTS for Inhibitors of AMA1-RON; Towards Development of Antimalarial Drug Lead: Primary Screen. AlphaScreen AMA1-biotinylated RON2 peptide binding. Potency, µM (series often up to 58.2 µM), usual class: inhibitors. 360,000 compounds, 0.2% hits. AID 720542, 2013; further: nearly all actives have a fitted effect of over 45% in size
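AMA1 (3D7) with his tag at 25 nM final met compounds first, then biotinylated RON2 peptide at 25 nM; detection used donor plus acceptor beads, 10 µg/mL apiece, read by AlphaScreen after 30 min at room temperature.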
SARS PLpro yeast-2: qHTS of Yeast-based Assay for SARS-CoV PLP: Hit Validation; shares compounds with SARS PLpro yeast-1; yeast expressing SARS-CoV PLpro, growth phenotype rescue; calls only; 1,000 compounds, 19% hits; AID 652038, 2013; call rule not given here
Of the large screens only hits and unclear results are named; the others gave an inactive call (follow-up assays come after a bar, where shown). Shown are actives, neighbours in structure and some others; about 1.3% of the full set was active somewhere. Unless noted, the call rests on the fitted dose curve; in most records, active means well fitted curve in the direction sought with a large enough effect; inconclusive means small, poorly fitted or top-dose-only effect, or another doubt; inactive means no such curve, though single readings can be large; an effect the other way counts as inactive or inconclusive.

CC(OC(=O)c1cccc(-n2cnnn2)c1)C(=O)c1ccccc1 (stereo not given)	AmpC inh no detg inconclusive, AmpC inh detg inconclusive, SARS PLpro yeast-1 inconclusive | SARS PLpro yeast-2 inactive
CCCNC(=O)c1cc(C2CCCCN2C(=O)c2ccc3c(c2)CCO3)on1 (stereo not given)	none (no result: AmpC inh no detg, AmpC inh detg, SARS PLpro yeast-1)
Cc1oc2cc(OCc3cnn(-c4ccccc4)c3)ccc2c(=O)c1Oc1ccccc1F	AmpC inh detg inconclusive, SARS PLpro yeast-1 2.5µM | SARS PLpro yeast-2 inactive
CN(C)C(=O)CCC(=O)NCC1Cc2cccc(-c3ccccc3C(F)(F)F)c2O1 (stereo not given)	none (no result: AmpC inh no detg, AmpC inh detg, SARS PLpro yeast-1, AMA1 RON2 block)
COc1cccc(/C=C2\SC(=S)N(CCC(=O)Nc3ccc(O)cc3)C2=O)c1	AmpC inh detg inconclusive (no result: VACV Venus inh, Vaccinia mCherry)
Cc1cc([N+](=O)[O-])nn1CC(=O)N1CCCc2ccccc21	SARS PLpro yeast-1 15.8µM | SARS PLpro yeast-2 inactive
COc1cccc(CN2CCCC(c3nc(-c4ccncc4)ncc3-c3ccccc3)C2)c1O (stereo not given)	none (no result: AmpC inh no detg, AmpC inh detg, SARS PLpro yeast-1, AMA1 RON2 block)
COc1ccc(C)cc1NC(=O)CN(C)S(=O)(=O)c1cnc[nH]1	SARS PLpro yeast-1 inconclusive | SARS PLpro yeast-2 inactive
CCN1C(=NCc2ccccc2)N[C@@H](c2ccccc2)[C@H](C(=O)OC)[C@H]1C	AmpC inh detg inconclusive, SARS PLpro yeast-1 inconclusive | SARS PLpro yeast-2 inactive
CCN1C[C@@H]2[C@@H]3C(=O)N(C)C(=O)[C@@H]3[C@](CC)(C(=O)OC)N2C1=NC	SARS PLpro yeast-1 3.55µM (no result: AmpC inh detg) | SARS PLpro yeast-2 inactive
CN1C(=O)c2ccc(NC(=O)c3ccc(N4CCCCC4)c([N+](=O)[O-])c3)cc2C1=O	SARS PLpro yeast-1 14µM | SARS PLpro yeast-2 inactive
COc1ccc(/C=N/NC(N)=S)cc1OC(=O)c1ccccc1	SARS PLpro yeast-1 11µM (no result: VACV Venus inh, Vaccinia mCherry) | SARS PLpro yeast-2 inactive
Cc1ccc(S(=O)(=O)N(C)C[C@H]2Oc3ccc(NC(=O)Nc4c(C)noc4C)cc3CC(=O)N([C@@H](C)CO)C[C@@H]2C)cc1	none (no result: AmpC inh detg)
Cc1cc(CNC(=O)c2cnn(-c3nccc(-c4cc(C)sc4C)n3)c2C2CC2)on1	none (no result: AmpC inh no detg, AmpC inh detg, SARS PLpro yeast-1, AMA1 RON2 block)
COc1ccccc1NC(=O)CSc1oc(-c2ccccc2)nc1S(=O)(=O)c1ccc(C)cc1	none (no result: AmpC inh no detg, SARS PLpro yeast-1, AMA1 RON2 block)
CC(C)CNC(=S)N1CCC(NC(=O)c2ccco2)CC1	none
O=C(NC1CC1)c1ccc(CSCc2ccc(Cl)cc2)o1	none (no result: AmpC inh no detg, AmpC inh detg, SARS PLpro yeast-1)
O=C(Nc1cccnc1)c1ccc(N2CCCC2)c([N+](=O)[O-])c1	none
Cc1ccc(S(=O)(=O)N(CC(O)CN2CCOCC2)c2cccc([N+](=O)[O-])c2)cc1 (stereo not given)	none
COc1ccc(/C=C2\SC(=S)N(CCCC(=O)NNC(=O)c3ccccc3O)C2=O)cc1	none
Cc1ccc2[nH]c(=O)c(C3C(C#N)=C(N)Oc4c3ccc3cccnc43)cc2c1 (stereo not given)	VACV Venus inh inconclusive, Vaccinia mCherry 10µM, SARS PLpro yeast-1 12.6µM | SARS PLpro yeast-2 active
C=CCSc1nnc(C2CCCN(Cc3ccccc3O)C2)n1C (stereo not given)	none (no result: AmpC inh no detg, AmpC inh detg, SARS PLpro yeast-1, AMA1 RON2 block)
CC1CCCC(C)N1NC(=S)Nc1ccc(OC(F)F)cc1 (stereo not given)	AmpC inh detg inconclusive, SARS PLpro yeast-1 inconclusive | SARS PLpro yeast-2 active
COc1cc(OC)cc(C(=O)NC(=S)NNC(=O)c2cnccn2)c1	none (no result: SARS PLpro yeast-1) | SARS PLpro yeast-2 inactive
Cc1cc(C)nc(NS(=O)(=O)c2ccc(NC(=S)NC(=O)CC(C)C)cc2)n1	VACV Venus inh 11.2µM, Vaccinia mCherry 11.2µM, SARS PLpro yeast-1 inconclusive | SARS PLpro yeast-2 inactive
O=C(COC(=O)/C=C/c1cccs1)Nc1nc(-c2ccccc2)cs1	SARS PLpro yeast-1 14.1µM | SARS PLpro yeast-2 active
COC(=O)c1cc(CNC(=O)c2ccc(N(C)C)cc2)cc(NC(=O)c2ccccc2Cl)c1	none (no result: AmpC inh no detg, AmpC inh detg, SARS PLpro yeast-1, AMA1 RON2 block)
COc1ccccc1C(=O)N[C@@H]1c2ccccc2C2(CCN(Cc3c(O)cccc3OC)CC2)[C@H]1O	VACV Venus inh inconclusive (no result: AmpC inh no detg, AmpC inh detg, SARS PLpro yeast-1, AMA1 RON2 block)
O=C1CNC(=S)N1CCCn1ccnc1	none (no result: VACV Venus inh, Vaccinia mCherry)
COc1ccc(NC(=S)NN2C(C)CCCC2C)cc1 (stereo not given)	SARS PLpro yeast-1 13µM | SARS PLpro yeast-2 active
ClCc1nnc(-c2cc3c(s2)CCCC3)o1	SARS PLpro yeast-1 inconclusive | SARS PLpro yeast-2 inactive
